Compounds with a hit are over-represented: about 3.5% of the library has one in this group of screens.
MITF primary: human MITF inhibition, primary screen; AlphaScreen MITF homodimerization, bead proximity signal; inhibition, % at 2.6 µM; 0.91% of 650,000 active; O75030; AID 1259374; in the data active means inhibition above about 50%
GPR151 activ: human GPR151 activation; PathHunter beta-arrestin GPR151 cells, luminescence; Q8TDV0; 1% of 650,000 active; activation, % at 11.2 µM; AID 1508602; in the data active means activation above about 4.9%
Target sequence (Q8TDV0 whole entry, looked up): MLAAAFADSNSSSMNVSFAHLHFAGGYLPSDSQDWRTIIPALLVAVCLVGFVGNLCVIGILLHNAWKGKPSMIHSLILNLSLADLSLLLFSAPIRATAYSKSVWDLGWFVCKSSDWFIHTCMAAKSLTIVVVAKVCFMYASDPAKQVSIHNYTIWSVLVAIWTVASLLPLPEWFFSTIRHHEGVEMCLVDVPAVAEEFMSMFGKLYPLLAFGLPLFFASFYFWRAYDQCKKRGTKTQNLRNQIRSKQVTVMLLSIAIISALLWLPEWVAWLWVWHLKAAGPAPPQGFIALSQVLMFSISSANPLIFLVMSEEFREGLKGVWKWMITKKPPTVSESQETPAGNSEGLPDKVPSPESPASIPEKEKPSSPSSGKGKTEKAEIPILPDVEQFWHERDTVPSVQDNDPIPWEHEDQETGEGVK
FBW7 activator: human FBW7 E3 ligase activation, primary screen. Q969H0. AlphaScreen FBW7–phospho-cyclin E peptide binding, activator screen. normalized activity (activation), % at 26.1 µM. 0.13% of 650,000 active. AID 1259310; in the data active means normalized activity above about 1.9%;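 further: purified mutant Fbw7 with reduced substrate affinity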
TEAD-YAP inh: TEAD-YAP interaction inhibition. inhibition, % at 9.12 µM. 1.4% of 640,000 active. HEK-TIYL cells, TEAD-Gal4/YAP UAS-luciferase luminescence; in the data active means inhibition above about 32%
A number is an active result; ! = not confirmed by another sample.

Screening Cc1cccc2c1[nH]c1nc(N/N=C\c3c[nH]c4ccccc34)nnc12 returned MITF primary inactive, GPR151 activ inactive, FBW7 activator inactive and TEAD-YAP inh 44.
CCN(CC)CCCNC(=O)c1[nH]c(C)c(C(C)=O)c1C was read as MITF primary inactive, GPR151 activ inactive, FBW7 activator inactive and TEAD-YAP inh inactive.
For COCCNC(=O)c1ccc2c(c1)N(Cc1ccc(C)cc1)C(=O)CS2 the results were MITF primary inactive, GPR151 activ inactive, FBW7 activator inactive and TEAD-YAP inh inactive.
For COC(=O)c1ccc(C(=O)OC)c(NC(=O)c2c(C)c(-c3ccc(Cl)cc3)nc3ccccc23)c1 the results were MITF primary inactive, GPR151 activ inactive, FBW7 activator inactive and TEAD-YAP inh inactive.
`CC(=O)NC(c1ccccc1F)c1ccc2cccnc2c1O` (configuration not stated) gave MITF primary inactive, GPR151 activ inactive, FBW7 activator inactive and TEAD-YAP inh 83.8.
`COc1ccc(Cc2nnc(Nc3cccc(Cl)c3)[nH]c2=O)cc1` gave MITF primary inactive, GPR151 activ inactive, FBW7 activator inactive and TEAD-YAP inh 34.
`COc1cc(S(=O)(=O)Nc2cccc3cn[nH]c23)ccc1F` gave MITF primary inactive, GPR151 activ inactive, FBW7 activator inactive and TEAD-YAP inh 52.
`N#Cc1c(/N=C/c2ccc(O)cc2O)sc2c1CCCC2` gave MITF primary inactive, GPR151 activ inactive, FBW7 activator inactive and TEAD-YAP inh 61.
`Cc1ccc(/C=C/C(=O)NC(C)c2ccccc2)o1` (configuration not stated) gave MITF primary inactive, GPR151 activ inactive, FBW7 activator inactive and TEAD-YAP inh inactive.
Cc1cc(-c2ncn(-c3ccc(Nc4ncc5ccc(-c6cnn(C)c6)cc5n4)cc3)n2)ccn1 was read as MITF primary inactive, GPR151 activ inactive, FBW7 activator inactive and TEAD-YAP inh 88.5.
Screening N#CC1=C(N)N(c2sc3c(c2C#N)CCCCC3)C2=C(C(=O)CCC2)C1c1ccccc1 (configuration not stated) returned MITF primary inactive, GPR151 activ inactive, FBW7 activator inactive and TEAD-YAP inh inactive.
`Cc1ccoc1C(=O)NCC1Cc2cc(-c3ccc(S(C)(=O)=O)cc3)ccc2O1` (configuration not stated) gave MITF primary inactive, GPR151 activ inactive, FBW7 activator inactive and TEAD-YAP inh 39.
Screening COc1ccc(C2=N/C(=C\c3cc(OC)c(OC)cc3OC)C(=O)O2)cc1 returned MITF primary inactive, GPR151 activ inactive, FBW7 activator inactive and TEAD-YAP inh inactive.
Screening O=C(Nc1ccc(F)cc1F)N1CCc2nc3ccccn3c(=O)c2C1 returned MITF primary inactive, GPR151 activ inactive, FBW7 activator inactive and TEAD-YAP inh inactive.
For CCOC(=O)c1csc2c1CCC/C2=N/O the results were MITF primary inactive, GPR151 activ inactive, FBW7 activator inactive and TEAD-YAP inh 51.
Screening O=C(OCCN=C1NS(=O)(=O)c2ccccc21)c1cccc(Br)c1 returned MITF primary inactive, GPR151 activ inactive, FBW7 activator inactive and TEAD-YAP inh inactive.
`COc1ccc2nc(/C(C#N)=C\C=C\c3ccccc3[N+](=O)[O-])[nH]c2c1` gave MITF primary inactive, GPR151 activ inactive, FBW7 activator inactive and TEAD-YAP inh inactive.
For CC(C)CCn1c(SCc2csc3ccc(Cl)cc23)nc2ccsc2c1=O the results were MITF primary inactive, GPR151 activ inactive, FBW7 activator inactive and TEAD-YAP inh inactive.
`Cc1ccc(NC(=O)c2sc3ncnc(N4CCN(c5ccccc5F)CC4)c3c2C)c(Br)c1` gave MITF primary inactive, GPR151 activ inactive, FBW7 activator 2.0 and TEAD-YAP inh inactive.
`COc1ccccc1N1CCN(C(=O)CSc2nc3ccccc3c(=O)n2CCC(=O)NC2CCCCC2)CC1` gave MITF primary inactive, GPR151 activ inactive, FBW7 activator inactive and TEAD-YAP inh 46.
For CCOc1cc(/C=C2/SC(=Nc3ccccc3)NC2=O)ccc1O the results were MITF primary inactive, GPR151 activ inactive, FBW7 activator inactive and TEAD-YAP inh 52.4.
Screening NS(=O)(=O)c1ccc(NC(=O)CSc2nnc3sc4ccccc4n23)cc1 returned MITF primary inactive, GPR151 activ inactive, FBW7 activator inactive and TEAD-YAP inh inactive.
`COc1cccc(N2CCN(C(=O)c3[nH]c(C)c(C(C)=O)c3C)CC2)c1` gave MITF primary inactive, GPR151 activ inactive, FBW7 activator inactive and TEAD-YAP inh 40.
`COc1ccc2nc(N3CCC(NCC(C)C)CC3)nc(C)c2c1` gave MITF primary inactive, GPR151 activ inactive, FBW7 activator inactive and TEAD-YAP inh inactive.
Screening COC(=O)c1cccc(SCCS(=O)(=O)c2ccc(C)cc2)c1 returned MITF primary inactive, GPR151 activ inactive, FBW7 activator inactive and TEAD-YAP inh inactive.
Cc1ccccc1-n1[nH]c(C)c(/C=N/NC(=O)c2cccc(Br)c2)c1=O was read as MITF primary inactive, GPR151 activ inactive, FBW7 activator inactive and TEAD-YAP inh inactive.
Screening CCOC(=O)C1(N(CC)CC)Sc2cc(C)ccc2NC1=O (configuration not stated) returned MITF primary inactive, GPR151 activ inactive, FBW7 activator inactive and TEAD-YAP inh inactive.
For CCn1c2ccccc2c2nnc(N/N=C/c3ccc(O)cc3O)nc21 the results were MITF primary inactive, GPR151 activ inactive, FBW7 activator inactive and TEAD-YAP inh inactive.
Cc1cc(C2C(=O)c3ccccc3C2=O)nc2ccccc12 was read as MITF primary inactive, GPR151 activ inactive, FBW7 activator inactive and TEAD-YAP inh 49.
CCOc1ccc(CSc2n[nH]c(C)n2)cc1 was read as MITF primary inactive, GPR151 activ inactive, FBW7 activator inactive and TEAD-YAP inh 88.0.
`COc1cc(CN2CCc3nnc(CCc4ccccc4)n3CC2)cc(OC)c1O` gave MITF primary inactive, GPR151 activ inactive, FBW7 activator inactive and TEAD-YAP inh inactive.
`Cc1ccc(/C=N/NC(=O)c2cc(Br)ccc2OC(C)C)o1` gave MITF primary inactive, GPR151 activ inactive, FBW7 activator inactive and TEAD-YAP inh 46.0.
Oc1c(C(Nc2cccnc2)c2cccs2)ccc2cccnc12 (configuration not stated) was read as MITF primary inactive, GPR151 activ inactive, FBW7 activator inactive and TEAD-YAP inh inactive.
Screening O=C1NC(=O)N(Cc2ccco2)C(=O)/C1=C\C=C\c1ccccc1 returned MITF primary 54, GPR151 activ inactive, FBW7 activator inactive and TEAD-YAP inh inactive.
`CCN(CC)CCNc1nc2cc(OC)c(OC)cc2c2nc(-c3ccccc3)nn12` gave MITF primary inactive, GPR151 activ inactive, FBW7 activator inactive and TEAD-YAP inh 54.
